The source of these data is PubChem BioAssay (NCATS).

Inconclusive results are not listed. A call without a number means that no potency is given here. Activity calls are given as the source filed them. Calls come from the whole dose curve; as a rule, active = well fitted inhibition curve with a large enough effect; inconclusive = small, poorly fitted or top-dose-only effect; inactive = flat fitted curve, though single readings scatter. Where a SMILES comes first, the peptide text is derived from it. [ ]: non-standard residue; d: D form. pGlu = O=C1CC[C@@H](C(=O)O)N1; Thz = O=C(O)[C@@H]1CSCN1
Potency is the fitted concentration of half-maximal effect.

The assay concerns astro (control astrocytes). Kind of assay: Drug repurposing screens with cells derived from glioblastoma tumor samples (AID 1345199). Note: nearly all actives have a fitted effect of over 40% in size. The conditions noted are these: viability, ATP luminescence, 48 h; series mostly up to 45.9 µM. The method, then: CD133+ cells were isolated from GBM patient biopsies and cultured as neurospheres. Neurospheres from four patients were used to screen the NCATS pharmaceutical collection (NPC) library of approved drugs and bioactive compounds. […] The neurospheres were incubated with drugs for 48 hours in 1536-well format, then assayed with an ATP content cell viability assay. […] These hits were cherry picked to confirm activity in the four original GBM lines screened plus three other slower growing GMB lines (unable to yield enough cells for a full primary screen). Variable activities of the confirmed primary hits in the different GBM patient lines were observed. The patient line 206 responded to the greatest number of compounds and line 923 responded to the least amount of active compounds.
For `Nc1cc(-c2ccncc2)c[nH]c1=O`, the Potency result was “inactive”.
Take `CC(=O)O[C@H]1C[C@@]2(C)[C@@H](C[C@@H](O)[C@H]3[C@@]4(C)CC[C@@H](O)[C@@H](C)[C@@H]4CC[C@@]32C)/C1=C(\CCC=C(C)C)C(=O)O`: the Potency entry is “inactive”.
Then `O=C(CCN1CCN(CCO)CC1)N1c2ccccc2Sc2ccc(C(F)(F)F)cc21`, with “inactive”; and `O=C(O)/C=C/C(O)c1ccc(Cl)cc1` (stereo not given), with “inactive”; and `N=c1ccn2c(n1)O[C@H]1[C@H](O)[C@@H](CO)O[C@H]12`, with “inactive”.
For `CC[C@H]1OC(=O)[C@H](C)[C@@H](O[C@H]2C[C@@](C)(OC)[C@@H](O)[C@H](C)O2)[C@H](C)[C@@H](O[C@@H]2O[C@H](C)C[C@H](N(C)C)[C@H]2O)[C@](C)(O)C[C@@H](C)C(=O)[C@H](C)[C@@H](O)[C@]1(C)O`, the Potency result is “inactive”.
With `CCCSc1ccc2nc(NC(=O)OC)[nH]c2c1`, the Potency is 0.501 µM (active).
For `C[N+](C)(C)CCOP(=O)(O)OP(=O)([O-])OC[C@H]1O[C@@H](n2ccc(N)nc2=O)[C@H](O)[C@@H]1O`, the Potency entry is “inactive”.
Under `CCCCCCOc1ccccc1C(N)=O` stands 14.1 µM (active); under `CN(C)CCn1nnnc1SCC1=C(C(=O)O)N2C(=O)[C@@H](NC(=O)Cc3csc(N)n3)[C@H]2SC1`, “inactive”.
For `C[S+](CC[C@H](N)C(=O)O)C[C@H]1O[C@@H](n2cnc3c(N)ncnc32)[C@H](O)[C@@H]1O` (stereo not given in full), the Potency entry was “inactive”.
As to `CC1(C)S[C@@H]2[C@H](NC(=O)[C@H](N)c3ccc(O)cc3)C(=O)N2[C@H]1C(=O)O`, the Potency result is “inactive”.
As to `O=C(O)Cc1ccc(-c2ccccc2)cc1`, the Potency entry was “inactive”.
Consider `COc1ccc(/C=C/C(=O)Nc2ccccc2C(=O)O)cc1OC`, for which the Potency is 17.8 µM (active).
As for `CC(N)C(=O)OC(C)(C)Cc1ccc(Cl)cc1` (stereo not given), the Potency result is “inactive”.
Turning to `CC(C(=O)O)c1ccc2c(c1)[nH]c1ccc(Cl)cc12` (stereo not given), the Potency result was “inactive”.
Consider `CCOC(=O)c1ccccc1O`, for which the Potency entry is “inactive”.
For `O=C(OCc1ccccc1)c1ccccc1`, the Potency entry is “inactive”.
In the case of `C=CCCCCCCCCC(=O)O`, the Potency entry was “inactive”.
Then `O=C1CC[C@@H](C(=O)N2CSC[C@H]2C(=O)O)N1` ([pGlu]-[Thz]-OH), with “inactive”.
Under `CCCOC(=O)c1ccc(O)cc1` stands “inactive”.
With `CC(C(=O)O)c1ccc(C(=O)c2cccs2)cc1` (stereo not given), the Potency result is “inactive”.
With `COc1cc(CNC(=O)CCCC/C=C/C(C)C)ccc1O`, the Potency entry is “inactive”.
Under `CC1(C)S[C@@H]2[C@H](NC(=O)[C@H](NC(=O)N3CCN(S(C)(=O)=O)C3=O)c3ccccc3)C(=O)N2[C@H]1C(=O)O` stands “inactive”; under `Cc1onc(-c2c(F)cccc2Cl)c1C(=O)N[C@@H]1C(=O)N2[C@@H]1SC(C)(C)[C@@H]2C(=O)O`, “inactive”.
Take `COc1ccc(-c2cc(=S)ss2)cc1`: the Potency entry was “inactive”.
Consider `COc1cc2c3cc1Oc1cc(ccc1O)C[C@@H]1c4c(cc(OC)c(O)c4Oc4ccc(cc4)C[C@@H]3N(C)CC2)CC[N+]1(C)C`, for which the Potency result was “inactive”.
Consider `CCCC(=O)OC[C@@H](OC(=O)CCC)[C@@H](OC(=O)CCC)[C@H](Cn1c2nc(=O)[nH]c(=O)c-2nc2cc(C)c(C)cc21)OC(=O)CCC`, for which the Potency entry was “inactive”.
With `Cc1c(N)c(=O)n(-c2ccccc2)n1C`, the Potency result was “inactive”.
As to `O=C(O)[C@H](CC(=O)N1C[C@H]2CCCC[C@H]2C1)Cc1ccccc1`, the Potency result was “inactive”.
As to `CN1[C@@H]2CC[C@H]1CC(OC(c1ccccc1)c1ccccc1)C2` (stereo not given in full), the Potency result is “inactive”.
`CN1[C@@H]2CC[C@H]1CC(OC(=O)C(CO)c1ccccc1)C2` (stereo not given in full): the Potency result is “inactive”.
Then `C#CC1(O)CC[C@H]2[C@@H]3CCC4=CCCC[C@@H]4[C@H]3CC[C@@]21C` (stereo not given in full), with “inactive”; and `CO[C@@]1(NC(=O)Cc2cccs2)C(=O)N2C(C(=O)O)=C(COC(N)=O)CS[C@@H]21`, with “inactive”.
With `CC1(C)[C@@H](O[C@H]2O[C@H](C(=O)O)[C@@H](O)[C@H](O)[C@H]2O[C@@H]2O[C@H](C(=O)O)[C@@H](O)[C@H](O)[C@H]2O)CC[C@]2(C)[C@H]3C(=O)C=C4[C@@H]5C[C@@](C)(C(=O)O)CC[C@]5(C)CC[C@@]4(C)[C@]3(C)CC[C@@H]12`, the Potency entry was “inactive”.
Under `C=C(Nc1ccc(OCC)cc1)Nc1ccc(OCC)cc1` stands “inactive”; under `CCCCCCCCCCCCCCCC(=O)OC(C)C`, “inactive”; under `CN1CCN(c2cc3c(nn2)Oc2ccccc2N3C)CC1`, “inactive”.
Take `Cc1ccc(C(=O)c2ccc(CC(=O)O)n2C)cc1`: the Potency entry was “inactive”.
Regarding `COC(=O)[C@H]1[C@H]2C[C@@H]3c4[nH]c5cc(OC)ccc5c4CCN3C[C@H]2C[C@@H](OC(=O)/C=C/c2cc(OC)c(OC)c(OC)c2)[C@@H]1OC`, the Potency entry is “inactive”.
